High-throughput results: PubChem BioAssay, several laboratories
A selection: hits, their analogues and other compounds. The true share with any hit is near 4.1%.
MEKK2 WT-MEK5: raises or lowers MEK5 binding to wildtype human MEKK2 PB1 domain. AID 1531. bead flow cytometry, Alexa488-MEK5 binding to MEKK2 WT; actives lie on both sides. Q9Y2U5. binding response (% of control), % at 10 µM. 290,000 tested, 1.1% active; in the data active means binding response below about 67% or above about 130%
SUMO Mot1 rescue: SUMOylation pathway inhibition by Mot1-301 growth rescue; AID 2716; growth rescue, % at 18.8 µM; S. cerevisiae Mot1-301 growth rescue, ATP luminescence, 38.5C; percent above DMSO median, 100 means doubled; 320,000 tested, 1% active;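 active means every valid replicate shows activation above 250% relative to neutral control wells; inactive means the rest, any valid replicate at or below 250%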
MEKK2mut PB1 HTS: signal of MEK5 binding to mutant human MEKK2 PB1 domain | percent response, % at 10 µM | 290,000 tested, 0.35% active | bead flow cytometry, Alexa488-MEK5 binding to MEKK2 mutant | AID 1530; in the data active means percent response above about 24%, passing the limit was not always enough
CHT allo act: human CHT allosteric activation; Q9GZV3; CHT-expressing cells, membrane potential dye, choline EC20; hits give high values; LV-AA mutant CHT in HEK293 cells; B-score at 10 µM; 310,000 tested, 0.49% active; AID 488977;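 active means initial fluorescence not abnormally high and integrated response B-score, plate-corrected, over 3 SD above library mean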
Target sequence (Q9GZV3 whole entry, looked up): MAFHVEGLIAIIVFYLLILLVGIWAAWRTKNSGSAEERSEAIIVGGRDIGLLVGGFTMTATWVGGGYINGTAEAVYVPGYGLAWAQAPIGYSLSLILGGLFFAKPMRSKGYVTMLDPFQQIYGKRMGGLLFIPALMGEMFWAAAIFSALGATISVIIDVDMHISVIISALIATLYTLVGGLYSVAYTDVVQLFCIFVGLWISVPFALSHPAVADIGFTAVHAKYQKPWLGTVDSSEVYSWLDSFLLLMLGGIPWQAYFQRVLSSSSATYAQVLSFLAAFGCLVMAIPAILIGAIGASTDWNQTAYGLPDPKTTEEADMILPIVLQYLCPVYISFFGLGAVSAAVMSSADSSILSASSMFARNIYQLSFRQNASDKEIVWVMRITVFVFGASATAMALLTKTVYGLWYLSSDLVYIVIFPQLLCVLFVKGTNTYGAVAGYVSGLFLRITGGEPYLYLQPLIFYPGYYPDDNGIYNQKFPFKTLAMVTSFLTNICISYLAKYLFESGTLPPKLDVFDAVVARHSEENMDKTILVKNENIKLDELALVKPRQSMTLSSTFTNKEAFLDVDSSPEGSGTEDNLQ
CHT block: inhibitors of human choline transporter CHT. AID 488975. 310,000 tested, 0.86% active. CHT-expressing cells, membrane potential dye, choline response; hits give low values. Q9GZV3. B-score at 10 µM;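 active means B-score over 3 SD under the library average, and starting fluorescence ratio not unusually high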;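 further: choline stimulus applied at its EC90 after an EC20 pre-addition; B-score computed on integrated fluorescence ratio after choline addition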
MEKK3 PB1 HTS: MEKK3-MEK5 PB1 interaction, increase or decrease; 290,000 tested, 1.4% active; bead-based flow cytometry, Alexa488-MEK5 binding to MEKK3; actives lie on both sides; 0 = blocked by unlabeled MEK5, 100 = vehicle; binding response (% of control), % at 10 µM;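 active means binding response more than 3 SD above or below the average of its plate-row segment, actives on both sides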;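 further: Alexa488 bead fluorescence after subtracting the streptavidin-only scavenger bead signal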
Numbers stand for hits; n = inactive; x = no result given; ! = a repeat was not active; [ ] = remark or other dose.

SMILES	MEKK2 WT-MEK5	SUMO Mot1 rescue	MEKK2mut PB1 HTS	CHT allo act	CHT block	MEKK3 PB1 HTS
O=C(Nc1ccccc1)N(CCN1CCOCC1)Cc1ccccc1F	n	n	n	n	n	n
CCC1CCCCN1CCCNC(=O)Cn1cnc2sc(C)c(S(=O)(=O)N3CC(C)CC(C)C3)c2c1=O (centres undefined)	135	n	26	n	n	n
Cc1nn2c(Nc3ccc(F)cc3)c3c(nc2c1-c1ccccc1)CCC3	n	n	n	n	n	n
Cc1cccc(C(=O)Nc2ccc(N3CCN(S(C)(=O)=O)CC3)cc2)c1	n	n	n	n	n	n
Oc1ccc(-c2cn3ccccc3n2)cc1	n	n	n	n	n	n
Cc1ccc(S(=O)(=O)Oc2ccc(/C=C3\C(=N)N4N=C(S(C)(=O)=O)SC4=NC3=O)cc2)cc1	n	n	n	n	-6.4	n
c1ccc2c(c1)nc(Nc1ccc(N3CCCCC3)cc1)c1nncn12	-4.0	n	n	n	n	n
O=C(CCn1c(=S)oc2ccccc21)Nc1ccccc1Br	n	n	n	n	n	n
CC(OC(=O)c1ccc(-c2ccc(O)cc2)cc1)C(=O)NC1CCCCC1C (centres undefined)	x	750	x	n	n	x
COCc1c(C(=O)NCCc2ccc(OC(F)F)cc2)oc2ccccc12	x	n	x	x	x	x
O=C1C(NS(=O)(=O)c2cccs2)=C(N2CCN(Cc3ccccc3)CC2)C(=O)c2ccccc21	n	n	n	n	-5.5	n
CCC(=O)N(Cc1cc(=O)[nH]c2ccccc12)c1ccc(C)cc1	n	n	n	n	n	n
O=C(NCCNC(=O)c1ccccc1F)c1ccco1	-12[inhibitor]	n	n	n	n	0.0[inhibitor]
S=C(Nc1cc(Cl)cc(Cl)c1)NC1CCN(Cc2ccccc2)CC1	135	n	n	n	n	n
O=c1cc(CSc2ccc(Cl)cc2)nc(-c2ccncc2)[nH]1	n	n	n	n	n	n
COc1ccc(-c2c(-c3ccccc3)n(C)c3ccccc23)cc1	x	n	x	x	x	x
Cc1cc(C)nc(NC(=O)c2ccc([N+](=O)[O-])c(C)c2)n1	n	n	n	n	n	n
CC1CCCCC1NC(=O)C1CCC(CNS(=O)(=O)c2ccc(F)cc2)CC1 (centres undefined)	n	295	n	n	n	n
COCCCNCCCCOc1ccc(Br)cc1C	n	269	n	n	n	n
COc1ccc(CNC(=O)COc2cc3c(c4oc(=O)cc(C)c24)CCC(C)(C)O3)cc1OC	n	334	n	n	n	n
c1ccc(-c2ccc(OCCCn3cncn3)cc2)cc1	n	n	n	n	n	n
CC(C(=O)N1CCc2ccccc21)N1CCN(S(=O)(=O)c2cccc(C(F)(F)F)c2)CC1 (centres undefined)	x	n	x	x	x	x
Cn1nccc1C(=O)NC(=S)Nc1cc(Cl)cc(Cl)c1	n	334	n	n	n	n
Cc1c(Cl)cccc1NC(=O)c1cccnc1	n	n	n	n	n	n
CCN(CC)c1ccc(N=Cc2c(C)[nH]c3ccccc23)cc1	n	n	n	n	n	75[inhibitor]
SMILES	MEKK2 WT-MEK5	SUMO Mot1 rescue	MEKK2mut PB1 HTS	CHT allo act	CHT block	MEKK3 PB1 HTS
Cc1ccc(C(=O)Nc2cccc(N3C(=O)C4CCC(C)CC4C3=O)c2)cc1 (centres undefined)	n	n	n	n	n	n
Clc1ccc(-n2nnc(-c3nccs3)n2)cc1Cl	n	330	n	n	n	n
COc1ccc(NC(=O)CSc2nc3c(sc4ccccc43)c(=O)n2CCCN2CCCC2)cc1	176	n	39	n	n	n
COc1ccc(NC(=O)Cn2c(=O)n(CC(=O)NCc3ccco3)c(=O)c3ccccc32)cc1	n	n	n	n	n	n
CCOc1ccc(S(=O)(=O)N2CCC(C(=O)NCCc3ccc(S(N)(=O)=O)cc3)CC2)cc1	n	271	n	n	n	n
CCOC(=O)c1ccc(NC(=O)CCc2nc(-c3ccccc3Cl)no2)cc1	n	n	n	n	n	n
Cc1ccc(S(=O)(=O)N(C)c2ccccc2C(=O)N2CCOCC2)cc1	n	n	n	n	n	n
c1ccc2c(CSc3ncnc4nc[nH]c34)cccc2c1	n	295	n	n	n	n
O=C(CSc1nnc(NC(=O)c2c(F)cccc2F)s1)NCc1ccc(F)cc1	x	670	x	n	n	x
COc1ccc(N(CC(=O)N2CCN(Cc3ccccc3)CC2)S(C)(=O)=O)c(OC)c1	n	n	n	n	n	n
N#Cc1ccc(CN2CCN(CC(=O)NCCc3ccc(Cl)cc3Cl)CC2)cc1	151	n	28	n	n	n
Cc1ccc(C(=O)N/C(=C\c2ccc(-c3ccccc3[N+](=O)[O-])o2)C(=O)NCCN(C)C)cc1	n	n	n	n	n	n
CCc1ccccc1Nc1nc(N)nc(COC(=O)c2c(C)noc2C)n1	x	n	x	x	x	x
O=S(=O)(Nc1nc2ccccc2nc1Nc1ccc2c(c1)OCCO2)c1cccs1	n	n	n	n	-7.7	n
OC(CNCCc1ccc(C(F)(F)F)cc1)COc1cccc2ccccc12 (centres undefined)	156	n	n	n	n	n
CC1CCN(c2c([N+](=O)[O-])c(=O)oc3ccccc23)CC1	n	n	n	n	n	n
O=C(O)c1ccccc1CSc1nc2ccccc2o1	n	320	n	n	n	n
CCN1CCCC1CNC(=O)c1cc2c(-c3cccc(OC)c3)nn(C)c2s1 (centres undefined)	n	n	n	n	n	n
COC(=O)Cc1ccc(NC(=S)Nc2ccc(N3CCOCC3)cc2)cc1	n	n	n	n	n	n
Cc1cc2c(NC3CCCCC3)ncnc2s1	n	n	n	n	n	n
NS(=O)(=O)c1ccc(NC(=O)COc2ccc(S(=O)(=O)N3CCCC3)cc2)cc1	n	342	n	n	n	n
COc1ccc2c(c1)cc1n2CCN2CCCN=C12	n	n	n	n	-6.2	n
O=C(O)C1C2C=CC(C2)C1C(=O)NCc1ccc(Cl)c(Cl)c1 (centres undefined)	n	n	n	n	n	n
Cc1ccc(S(=O)(=O)NCC2CCC(C(=O)NC3CCCCC3)CC2)cc1 (centres undefined)	n	n	n	n	n	n
COc1ccc(CN2CCNC(=O)C2CC(=O)NC2CCCCCCC2)cc1C (centres undefined)	n	n	28	n	n	n
COc1cccc2c1C(=O)c1c(O)c3c(c(O)c1C2=O)C[C@@](O)(C(=O)CO)C[C@@H]3O[C@H]1C[C@H](N)[C@H](O)[C@H](C)O1	50![inhibitor]	n	n	n	n	47![inhibitor]
CCOC(=O)c1cccc(Nc2nc(C)cc(C)n2)c1	n	n	n	n	n	n
COc1cc(/C=C2\C(=N)N3N=C(S(=O)(=O)CC(C)C)SC3=NC2=O)ccc1OC(=O)c1ccco1	n	n	n	n	-5.4	n
COc1ccc([C@H]2/C=C\CN(C(=O)C3CCCC3)[C@@H](C)C(=O)N2Cc2ccc(F)cc2)cc1	n	n	n	n	n	n
